Sampled rows, rich in hits. Any-hit rate of the full collection: about 7.9%.
SW480 rerep: inducers of DNA re-replication in SW480 colon cancer cells. SW480 DNA re-replication, Hoechst DNA content imaging, 48 h. Potency, µM (series often up to 46.1 µM), for the others: at the top dose re-replication activation, actives largely listed as activators. AID 624297. 340,000 compounds, 1.8% hits; note: % of control where 0% means no effect; nearly all actives have a fitted effect of over 55% in size
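Treated cells incubate 48 hr (37 C, 5% CO2), are stained 40 min with Hoechst, and nuclear fluorescence is enumerated; a rise in nuclei with high DNA signal marks re-replication.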
KB-V1 cytotox: kills drug-selected multidrug resistant KB-V1 cells; AID 1347076; Potency, µM (highest dose often 46.1 µM), actives largely listed as cytotoxic; 400,000 compounds, 3.4% hits; KB-V1 MDR cells viability, CellTiter-Glo, 72 h; note: % is set by controls: 0 for no effect and ±100 for the full control effect; nearly all actives have a fitted effect of over 60% in size
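Luminescent ATP read-out (CellTiter-Glo, 10 min) measures survival of drug-selected KB-V1 MDR cells after 72 h, 37 degrees C compound exposure. Medium: phenol-red-free DMEM, 10% FBS. Values from fitted concentration-response curves.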
KB-3-1 cytotox: kills parental KB-3-1 adenocarcinoma cells; KB-3-1 viability, CellTiter-Glo ATP luminescence, 72 h; Potency, µM (top dose mostly 46.1 µM), most hits filed as cytotoxic; 400,000 compounds, 1.4% hits; AID 1347075; note: % is set by controls: 0 for no effect and ±100 for the full control effect; nearly all actives have a fitted effect of over 60% in size
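72 h, 37 °C compound treatment of KB-3-1 parental cells; CellTiter-Glo added, 10 min, luminescence read. Data corrected against DMSO-only plates and normalized before curve fitting.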
MCF10A rereplic: induces DNA re-replication in MCF 10a normal breast cells; MCF 10A DNA re-replication, Hoechst nuclear intensity, 48 h; AID 624296; Potency, µM (top dose mostly 46.1 µM), for inactives: top-dose activity, positive = re-replication, hits mostly activators; 350,000 compounds, 2.9% hits; note: % of control where 0% means no effect; nearly all actives have a fitted effect of over 50% in size
HT1080NT lethal: kills 2HG-producing HT-1080-NT fibrosarcoma cells | Potency, µM (titrated, usually from 46.1 µM), for the others: at the top dose activity, negative = less viability, most hits filed as cytotoxic | 360,000 compounds, 1.6% hits | AID 686970 | HT-1080-NT fibrosarcoma viability, CellTiter-Glo ATP luminescence, 48 h;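 note: NT is the 2HG producing partner of a matched IDH1 knockdown line; 0% = DMSO-treated cells and -100% = media-only wells without cells; nearly all actives have a fitted effect of over 55% in size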
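HT-1080-NT; 750 cells/well; 5% FBS RPMI; 48 h compound, 37 degrees C; CellTiter-Glo luminescence; curve fitting and curve-class assignment.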
HT1080 IDH1KD tx: toxicity to HT-1080 IDH1 knockdown cells (counter line); 360,000 compounds, 2% hits; HT-1080 IDH1 knockdown viability, ATP luminescence, 48 h; Potency, µM (titrated, usually from 46.1 µM), inactives show top-dose activity, negative = toxicity, actives largely listed as cytotoxic;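 note: 0% = DMSO wells and -100% = cell-free medium wells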
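Luminescent ATP read-out (CellTiter-Glo, 10 min at room temperature) after 48 h compound exposure at 37 °C gave viability of IDH1-knockdown HT-1080 cells. Activity was normalised to DMSO and cell-free wells, then fitted as concentration-response curves.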
* marks the source's active call; other numbers are inactive results; i = inactive; ? = inconclusive; / = no result given. Calls come from the whole dose curve; as a rule, active = well fitted curve in the direction sought with a large enough effect; inconclusive = small, poorly fitted or top-dose-only effect, or another doubt; inactive = no such curve, though single readings can be large; an effect the other way counts as inactive or inconclusive. Potency is the fitted concentration of half-maximal effect.

SMILES	SW480 rerep	KB-V1 cytotox	KB-3-1 cytotox	MCF10A rereplic	HT1080NT lethal	HT1080 IDH1KD tx
C[C@@H]1CN([C@H](C)CO)C(=O)c2cc(Br)cnc2O[C@@H]1CN(C)C(=O)c1cccc(F)c1	/	i	i	/	24%	13%
COc1ccc(-n2nc3cc(C)c(NC(=O)c4ccc(C)cc4C)cc3n2)cc1Cl	/	?	i	/	/	/
CCOC(=O)c1csc(NC(=O)CCS(=O)(=O)c2ccc(Cl)cc2)n1	/	i	i	/	-1%	-6%
CCN(CC)c1ccc(NC(=O)c2ccc(=O)[nH]c2)cc1S(=O)(=O)Nc1ccccc1OC	?	i	10µM*	?	?	?
COc1ccc(CN(C)C(=O)/C=C/c2ccc(S(=O)(=O)N3CCCCCC3)cc2)cc1	17%	3.3µM*	?	?	-11%	-7%
CCOC(=O)N1CCN(C(=O)CSCC(=O)Nc2nc(-c3ccccc3)cs2)CC1	-2%	16µM*	i	7%	-7%	-15%
C=CCNC(=S)N/N=C/c1ccc(-c2ccc(Cl)cc2Cl)o1	16µM*	i	i	13µM*	?	?
CCOC(=O)c1c(C)[nH]c(C(=O)N/N=C\c2ccccc2Cl)c1C	/	?	?	?	?	15µM*
Cn1cccc1-c1nc2ccccc2n1Cc1ccccc1	6%	?	i	11µM*	-12%	?
Cc1ccc(OCC(=O)Nc2ccc(O)c(-c3nc4cc(C)c(C)cc4o3)c2)cc1	/	i	?	/	/	/
CCOc1ccc(NC(=O)c2nc(S(=O)(=O)Cc3ccccc3)ncc2Cl)cc1	/	i	?	/	/	/
C=CCNC(=S)NNC(=O)c1ccc(OCCC)cc1	-9%	i	i	6%	14%	10%
COc1cc(C(=O)N/N=C/c2cc([N+](=O)[O-])cs2)cc(OC)c1OC	?	1.2µM*	?	5.8µM*	2.9µM*	1.5µM*
Cc1cc(S(=O)(=O)Nc2cc3c(cc2NCc2ccccc2)n(C)c(=O)n3C)ccc1F	/	21µM*	i	/	/	/
CC(NS(=O)(=O)OCC(Cl)(Cl)Cl)c1ccc(C(C)(C)C)cc1 (stereo unspecified)	0%	?	i	?	?	29µM*
Cc1ccc(Sc2ncccc2COC(=O)Nc2c(C)cccc2C)cc1	?	i	26µM*	?	?	?
COCC(C)Nc1ncnc2c1cnn2-c1ccc(C)c(C)c1 (stereo unspecified)	/	i	i	/	/	/
O=C1N=C(N2CCC(Cc3ccccc3)CC2)S/C1=C/c1cn[nH]c1-c1ccccc1	0%	23µM*	i	?	0%	-10%
COc1ccccc1Nc1nc(-c2c(C)nc3ncccn23)cs1	?	7.3µM*	?	9%	23µM*	21µM*
O=C(NNC(=O)C1CCN(S(=O)(=O)c2c(Cl)cccc2Cl)CC1)c1ccccc1O	?	18µM*	?	?	-11%	-19%
CCC(=O)Oc1ccc(-c2nc3ccccc3c(=O)o2)cc1	/	i	i	/	/	/
Cc1ccc2nc(-c3ccncc3)c(NC3CCCCC3)n2c1	0%	21µM*	?	9%	14%	12%
COc1cc2c(O)c3c(c(-c4ccc5c(c4)OCO5)c2cc1OC)C(=O)OC3	23µM*	4.6µM*	15µM*	?	2.5µM*	2.5µM*
COC(=O)c1cc(C(=O)N2CCN(c3cccc(C)c3C)CC2)cc([N+](=O)[O-])c1	4.1µM*	i	5.8µM*	?	1.8µM*	2.3µM*
COc1ccc(C2Nc3ccccc3C(=O)N2Cc2ccco2)cc1COc1c(C)cccc1C (stereo unspecified)	/	i	16µM*	/	/	/
SMILES	SW480 rerep	KB-V1 cytotox	KB-3-1 cytotox	MCF10A rereplic	HT1080NT lethal	HT1080 IDH1KD tx
O=C(NC(c1ccc(F)cc1)c1ccc2ccccc2n1)C1CCN(CCOc2ccc(Cl)cc2)CC1 (stereo unspecified)	/	?	?	/	?	21µM*
Cc1nc2c(cnn2-c2ccccc2Cl)c(=O)n1-c1ccc(N2CCC(C)CC2)cc1	-1%	6.5µM*	16µM*	4%	-10%	-27%
Cc1nonc1C(=O)N/N=C/c1ccc(O)cc1O	?	?	?	?	?	2.1µM*
COc1ccc(NS(=O)(=O)c2ccccc2)cc1NS(=O)(=O)c1ccccc1	/	i	i	/	/	/
Cc1cccc(OCC(=O)Nc2ccc3c(c2)OCO3)c1C	-10%	i	i	11%	11%	5%
CCc1nnc(NC(=O)C2CCN(c3cnccn3)CC2)s1	-24%	i	i	2%	2%	0%
CC(=O)Nc1cc(-c2ccc(C(=O)NC3CC3)cc2)cn2c(-c3cccc(C(C)=O)c3)cnc12	/	i	i	/	15µM*	?
Cc1ccc2nc(COc3cccc(NC(=O)COc4ccc(F)cc4)c3)cc(=O)n2c1	/	i	i	/	/	/
COc1ccccc1-n1nnnc1SCC(=O)Nc1oc(C)c2c(C)n[nH]c(=O)c12	21µM*	i	i	6%	13%	8%
Nc1ccc2nc(-c3ccccc3)c(-c3ccccc3)nc2c1	23µM*	i	i	21µM*	-4%	-2%
CC(=O)Nc1ccc(C2Sc3ccccc3NC3=C2C(=O)c2ccccc23)cc1 (stereo unspecified)	/	i	i	/	/	/
CC1(C)CC(=O)C(C2C3=C(CC(C)(C)CC3=O)Oc3c(Br)cc(Br)cc32)=C(O)C1 (stereo unspecified)	-4%	?	?	12%	7%	5%
Cc1ccc(F)cc1NC(=O)c1ccc(NS(=O)(=O)c2ccc(Br)s2)cc1	?	16µM*	i	?	-2%	6%
Cc1c(O)ccc(/C=N/Nc2nc(-c3cccnc3)nc3ccccc23)c1O	?	?	i	?	18µM*	?
Cc1ccc(Cl)cc1NS(=O)(=O)c1cc2c(cc1F)NC(=O)CC2	/	i	i	/	/	/
Cc1nc2scc(-c3cccs3)c2c(=O)[nH]1	-5%	i	i	-7%	7%	5%
